Data from PubChem BioAssay (NCI).
This is part of a sample that, as a whole, favours compounds with a hit. Of some 83,000 tested, about 20% had one in any assay.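 Growth was measured after 48 h exposure to one concentration of compound in 96-well plates. Values under 10 count as active.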 Active and inactive are the calls of the source.

How the values were obtained:
Test in all cases: NCI-60 one-dose screen, 48 h (100 = growth as untreated, 0 = no growth, -100 = all killed)
Details in all cases: 10 µM
[1] = system: NCI-H23 lung
[2] = system: NCI-H226 lung
[3] = system: NCI-H322M lung
[4] = system: HOP-62 NSCLC
[5] = system: NCI-H460 lung
[6] = system: NCI-H522 lung
[7] = system: 786-0 renal
[8] = system: COLO 205 colon
[9] = system: DU-145 prostate
[10] = system: K-562 leukemia
[11] = system: MALME-3M melanoma
[12] = system: MDA-MB-231 breast
[13] = system: RXF 393 renal
[14] = system: SF-268 CNS
[15] = system: SF-295 CNS
[16] = system: SF-539 CNS
[17] = system: UACC-257 melanoma
[18] = system: M14 melanoma
[19] = system: HCT-15 colon
[20] = system: A549/ATCC NSCLC

Measured: growth

O=C1/C(=C\c2ccccc2)CN(C(=O)c2ccccc2F)C/C1=C\c1ccccc1
inactive: [1] 33.8% | [2] 27.9% | [3] 74.6% | [4] 17.9% | [5] 51.6% | [8] 14.6% | [12] 12.7% | [14] 16.9% | [16] 40.5%
active: [6] -3.31% | [7] -40.8% | [9] 7.15% | [10] 0.045% | [11] -34.5% | [13] -78.2% | [15] 6.51% | [17] -10.1% | [18] -59.5% | [19] -28.5%

COc1cc(C(=O)/C=C/c2cc(-c3cc(OC)c(OC)c(OC)c3)n[nH]2)cc(OC)c1OC
inactive: [1] 68.4% | [2] 36.8% | [5] 29.7% | [15] 135%
active: [3] -8.96% | [4] -30.1% | [6] -75.5% | [7] -71.7% | [8] -88.3% | [9] 4.4% | [10] 4.46% | [11] -56% | [12] 3.71% | [13] -84.3% | [14] 4.97% | [16] -56.2% | [17] -1.5% | [18] 6.7% | [19] 3.63%

O=C(c1ccc(Cl)cc1Cl)N1CCOCC1
inactive: [1] 97.3% | [2] 96.8% | [3] 101% | [4] 97% | [5] 104% | [6] 103% | [7] 97.4% | [8] 111% | [9] 109% | [10] 89.1% | [11] 112% | [12] 98.5% | [13] 116% | [14] 98.1% | [15] 140% | [16] 96.9% | [17] 96.6% | [18] 103% | [19] 112%

O=S(=O)(Nc1ccccn1)c1ccc(N=Nc2ccc(O)c3ncccc23)cc1
inactive: [1] 14.5% | [2] 21.3% | [7] 21.4% | [8] 108% | [9] 27.6% | [13] 27.1% | [14] 25% | [16] 10.8% | [18] 11.8% | [19] 14.5%
active: [3] -11.8% | [4] 7.27% | [5] 5.48% | [6] -21.6% | [10] 6.51% | [11] -19.8% | [12] -2.1% | [15] 6.2% | [17] -23.5%

CC1(O)CCC2CC3OC3(C)CCC3OC3(C)CCC1C2(C)C (stereo not given)
inactive: [1] 105% | [2] 108% | [3] 114% | [4] 98.8% | [5] 112% | [6] 98.1% | [20] 90.7% | [7] 99.7% | [8] 106% | [10] 113% | [11] 110% | [12] 102% | [14] 107% | [15] 89.6% | [16] 119% | [18] 103% | [19] 105%

Nc1c(C(=O)Nc2cccc(Br)c2)sc2nc3c(cc12)C(O)CCC3 (stereo not given)
active: [6] -4.01% | [8] -1.49% | [9] -0.178% | [10] 7.52% | [13] -22% | [16] -21.2%
inactive: [1] 34.9% | [2] 68.6% | [3] 48.8% | [4] 38.1% | [5] 11.3% | [7] 45.1% | [11] 64.3% | [12] 44.2% | [14] 46.2% | [15] 33.9% | [17] 64.7% | [18] 12.8% | [19] 23.5%

FC(F)(F)c1ccc(-c2cnc(-n3cc(COCCN4CCCCC4)nn3)nc2NC2CCCCCC2)cc1
inactive: [1] 67.7% | [2] 78.7% | [3] 54.4% | [4] 52.4% | [7] 51.1% | [9] 57.7% | [12] 11.1% | [14] 33.2%
active: [5] -68.3% | [6] -12.8% | [8] -93.4% | [10] -48.4% | [11] -86.3% | [13] -3.46% | [15] -56.8% | [16] -66.8% | [17] -89.7% | [18] -87.6% | [19] 3.73%

Clc1nc(Cl)c2c(ncn2C/C=C\Cn2cnc3c(Cl)nc(Cl)nc32)n1
active: [1] -15.8% | [2] -80.1% | [3] 8.09% | [5] 0.846% | [6] -70.6% | [20] -79.4% | [7] -4.46% | [8] -51.5% | [10] -20.6% | [11] -84.8% | [12] -100% | [14] 6.36% | [15] -10.7% | [16] -71.6% | [18] -10.5% | [19] -85.4%
inactive: [4] 11.2%

COc1ccc2c(c1)sc1nc(-c3ccccc3)c(-c3ccsc3)n12
active: [5] 7.9% | [6] -13.4% | [8] 3.28% | [9] 3.69% | [13] -13.3% | [15] -20% | [16] 2.07%
inactive: [1] 36% | [2] 55.8% | [3] 53.4% | [4] 36.8% | [7] 57.5% | [10] 13.8% | [12] 52.3% | [14] 54.3% | [17] 39.7% | [18] 15.6% | [19] 30.5%

CC(=O)N1C/C(=C/c2ccc(Cl)cc2)C(=O)/C(=C/c2ccc(Cl)cc2)C1
active: [1] -28% | [2] -39.5% | [3] -9.19% | [4] -29.7% | [5] -14.1% | [6] -66.4% | [7] -59.3% | [8] -48.8% | [9] -30.5% | [10] 2.09% | [11] -56.4% | [12] -23.6% | [13] -92.8% | [14] -26.8% | [15] -30.1% | [16] -39.4% | [17] -32.2% | [18] -51.1% | [19] -5.84%

COc1ccc(-c2nc3sc(C4CC4)nn3c2/C=C2/C(=O)Nc3ccc(OC)cc32)cc1
inactive: [1] 82% | [2] 63.7% | [3] 61.6% | [4] 80.9% | [6] 63.8% | [20] 75.5% | [7] 86% | [8] 88.5% | [9] 62.3% | [10] 74.3% | [12] 58.4% | [13] 63.9% | [14] 75.8% | [15] 82.8% | [16] 25.1% | [17] 55.2% | [18] 63.8% | [19] 76.9%

CCC1(C(C)C)NC(=O)NC1=O (stereo not given)
inactive: [1] 99.1% | [2] 96.4% | [3] 110% | [4] 96% | [6] 101% | [20] 96.1% | [7] 97.7% | [8] 115% | [9] 104% | [10] 88.3% | [11] 104% | [12] 100% | [14] 102% | [15] 97.6% | [16] 101% | [17] 92.4% | [18] 107% | [19] 105%

Cc1nc2oc3ccccc3c(=O)c2cc1C(=O)NCc1ccccc1
inactive: [1] 85.9% | [2] 105% | [3] 76.2% | [4] 90.5% | [6] 86.4% | [20] 68.9% | [7] 61.5% | [8] 39.9% | [9] 77% | [10] 13.1% | [12] 87.9% | [13] 113% | [14] 83% | [15] 43.2% | [16] 93.4% | [17] 68.1% | [18] 45.9% | [19] 70.2%

COC(=O)C(C(C[N+](=O)[O-])c1ccccc1)=P(c1ccccc1)(c1ccccc1)c1ccccc1 (stereo not given)
inactive: [1] 92.4% | [2] 96.6% | [3] 94.3% | [4] 96.1% | [6] 83.3% | [7] 96.1% | [8] 106% | [9] 89.6% | [10] 53.4% | [11] 96% | [12] 108% | [13] 85.9% | [14] 96.1% | [15] 91.6% | [16] 99.2% | [17] 91.5% | [18] 76.3% | [19] 88.9%

O=C(Nc1cccc(-n2cc(-c3ccncc3)c(-c3cc(O)cc(Cl)c3)n2)c1)c1cc(C(F)(F)F)cc(C(F)(F)F)c1
active: [12] -34.6% | [13] -10.3%
inactive: [1] 42.7% | [2] 96% | [3] 74.1% | [4] 58.3% | [6] 17.8% | [20] 27.3% | [7] 55.1% | [8] 38.7% | [9] 62.1% | [10] 20.4% | [11] 61.7% | [14] 69.4% | [15] 15% | [16] 75.5% | [17] 71% | [18] 24.5% | [19] 30.1%

O=[N+]([O-])c1cccc(-c2ncc(-c3ccc(Cl)cc3Cl)[nH]2)c1
active: [6] -14% | [10] -23.6% | [18] 5.51% | [19] -89.7%
inactive: [1] 104% | [2] 80% | [3] 131% | [4] 45.8% | [20] 94.4% | [7] 66.8% | [8] 89.4% | [9] 40% | [11] 125% | [12] 67.7% | [13] 95% | [14] 54.4% | [15] 93.7% | [16] 101% | [17] 109%
